# Results from PubChem BioAssay (NCATS).
# Inconclusive results are not listed. Entries that show only a call come without a potency. Values without a mark were called inactive. Active and inactive are the calls of the source. Unless noted, the call rests on the fitted dose curve; in most records, active means well fitted curve in the direction sought with a large enough effect in the repeat runs; inconclusive means weak or mixed curves; inactive means no such curve, though single readings can be large; an effect the other way counts as inactive or inconclusive.
# Tests used:
# [1] = Primary qHTS for small molecule stabilizers of the endoplasmic reticulum resident proteome: Secreted ER Calcium Modulated Protein (SERCaMP) assay (AID 1508630; active means well fitted curve in the direction sought with a large enough effect; an effect the other way counts as inactive or inconclusive)
# Method in brief: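 The SH-SY5Y reporter protocol was run at 3 concentrations up to 38.3 uM (primary) or 11 concentrations (follow-up): 16 h compound, 100 nM thapsigargin for 4 h, then extracellular luciferase luminescence.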
# [2] = A High-Content qHTS Against Drug Library for the Identification of Small Molecules that Inhibit DYT1 Early Onset Primary Dystonia-Associated Cell Pathology (AID 1645839; calls by dose curve; further: potency means the concentration at half of the fitted maximal effect; on % pathology change, negative = correction: series mostly up to about 46 µM)
# Method in brief: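 High-content imaging quantified EGFP-TorsinA mislocalization in HEK293-derived cells inducibly expressing DYT1 mutant torsinA, after 48 h exposure to compound given together with tetracycline induction. Cell count served as a toxicity channel alongside %pathology.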
# [3] = molecular target: Cytochrome P450 2D6 (Homo sapiens) (UniProt P10635); assay: Cytochrome P450 family 2 subfamily D member 6 (CYP2D6) small molecule antagonists: luciferase biochemical (cell-free) qHTS assay (AID 1645840); further: nearly all actives have a fitted effect of over 55% in size; further: potency means the concentration at half of the fitted maximal effect; on activity change, negative = inhibition: series mostly up to about 57 µM
# Method in brief: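 P450-Glo CYP2D6 system: proluciferin substrate converted by enzyme to luciferin, read by luminescence proportional to activity. Enzyme-substrate mix with compound 10 min at room temperature, then NADPH regeneration 1 h before detection reagent.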
# [4] = molecular target: Cytochrome P450 2C9 (Homo sapiens) (UniProt P11712); assay: Cytochrome P450 family 2 subfamily C member 9 (CYP2C9) small molecule antagonists: luciferase biochemical (cell-free) qHTS assay (AID 1645842); further: nearly all actives have a fitted effect of over 55% in size; further: potency means the concentration at half of the fitted maximal effect; on activity change, negative = inhibition: series mostly up to about 57 µM
# Method in brief: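 P450-Glo CYP2C9 system: proluciferin substrate with enzyme in mix containing 0.4% BSA, 10 min at room temperature, then NADPH regeneration solution added and incubated 1 h at 37C. Detection reagent stopped reaction; luminescence read after 20 min as RLU.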
# [5] = molecular target: N-terminal Xaa-Pro-Lys N-methyltransferase 1 (Homo sapiens) (UniProt Q9BV86); assay: Confirmatory qHTS for Inhibitors of N-terminal methyltransferase 1 (NTMT1): MTaseGlo Assay (AID 1645874; active means well fitted curve in the direction sought with a large enough effect; an effect the other way counts as inactive or inconclusive; further: potency means the concentration at half of the fitted maximal effect; nearly all actives have a fitted effect of over 65% in size)
# Method in brief: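 MTase-Glo luminescence measured SAH formed by 125 nM NTMT1 from 100 uM SAM and 1 uM SPKRIA peptide over 30 min at room temperature, following 15 min compound preincubation. Percent inhibition against no-enzyme and DMSO controls gave 4-parameter Hill fits.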
# [6] = molecular target: Cytochrome P450 3A4 (Homo sapiens) (UniProt P08684); assay: Cytochrome P450 family 3 subfamily A member 4 (CYP3A4) small molecule antagonists: luciferase qHTS assay (AID 1645841); further: nearly all actives have a fitted effect of over 45% in size
# Method in brief: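 Luminescent CYP3A4 activity readout: compounds plus enzyme-substrate mix 10 min at room temperature, reaction started with NADPH regenerating system for 1 h, stopped with detection reagent, read after 20 min. Ketoconazole served as control.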
# Sequence of Cytochrome P450 2D6 (Homo sapiens) (P10635 whole entry, looked up): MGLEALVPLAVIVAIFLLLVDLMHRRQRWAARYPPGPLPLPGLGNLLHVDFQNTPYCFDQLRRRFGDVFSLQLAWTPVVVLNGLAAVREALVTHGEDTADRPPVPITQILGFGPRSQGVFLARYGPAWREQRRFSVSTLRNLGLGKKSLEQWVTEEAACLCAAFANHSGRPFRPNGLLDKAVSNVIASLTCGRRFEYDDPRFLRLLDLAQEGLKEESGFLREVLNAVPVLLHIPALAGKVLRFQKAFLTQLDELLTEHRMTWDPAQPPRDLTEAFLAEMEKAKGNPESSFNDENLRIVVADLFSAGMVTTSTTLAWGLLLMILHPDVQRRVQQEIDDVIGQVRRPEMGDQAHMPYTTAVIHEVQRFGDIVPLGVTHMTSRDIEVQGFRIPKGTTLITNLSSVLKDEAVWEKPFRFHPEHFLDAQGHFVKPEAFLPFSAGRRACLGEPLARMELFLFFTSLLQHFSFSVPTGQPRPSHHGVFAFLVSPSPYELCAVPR
# Sequence of Cytochrome P450 2C9 (Homo sapiens) (P11712 whole entry, looked up): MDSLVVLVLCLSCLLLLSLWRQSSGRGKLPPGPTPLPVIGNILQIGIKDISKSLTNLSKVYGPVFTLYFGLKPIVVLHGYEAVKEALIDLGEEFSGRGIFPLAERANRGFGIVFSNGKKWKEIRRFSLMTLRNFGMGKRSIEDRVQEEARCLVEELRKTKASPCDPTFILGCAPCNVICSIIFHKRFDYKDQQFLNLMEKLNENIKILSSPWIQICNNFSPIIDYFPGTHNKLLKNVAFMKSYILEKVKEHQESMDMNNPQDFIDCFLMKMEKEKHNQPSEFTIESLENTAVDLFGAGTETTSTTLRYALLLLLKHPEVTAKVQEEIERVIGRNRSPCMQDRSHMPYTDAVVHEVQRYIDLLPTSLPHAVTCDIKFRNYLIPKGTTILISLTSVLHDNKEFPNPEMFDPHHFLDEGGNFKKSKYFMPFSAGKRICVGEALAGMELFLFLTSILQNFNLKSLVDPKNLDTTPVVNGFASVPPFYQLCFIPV
# Sequence of N-terminal Xaa-Pro-Lys N-methyltransferase 1 (Homo sapiens) (Q9BV86 whole entry, looked up): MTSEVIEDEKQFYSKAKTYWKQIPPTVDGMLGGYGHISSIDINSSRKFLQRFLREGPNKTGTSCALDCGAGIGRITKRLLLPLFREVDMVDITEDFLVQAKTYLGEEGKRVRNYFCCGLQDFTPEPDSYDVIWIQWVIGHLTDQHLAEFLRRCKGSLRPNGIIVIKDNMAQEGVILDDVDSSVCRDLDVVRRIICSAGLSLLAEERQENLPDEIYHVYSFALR
# Sequence of Cytochrome P450 3A4 (Homo sapiens) (P08684 whole entry, looked up): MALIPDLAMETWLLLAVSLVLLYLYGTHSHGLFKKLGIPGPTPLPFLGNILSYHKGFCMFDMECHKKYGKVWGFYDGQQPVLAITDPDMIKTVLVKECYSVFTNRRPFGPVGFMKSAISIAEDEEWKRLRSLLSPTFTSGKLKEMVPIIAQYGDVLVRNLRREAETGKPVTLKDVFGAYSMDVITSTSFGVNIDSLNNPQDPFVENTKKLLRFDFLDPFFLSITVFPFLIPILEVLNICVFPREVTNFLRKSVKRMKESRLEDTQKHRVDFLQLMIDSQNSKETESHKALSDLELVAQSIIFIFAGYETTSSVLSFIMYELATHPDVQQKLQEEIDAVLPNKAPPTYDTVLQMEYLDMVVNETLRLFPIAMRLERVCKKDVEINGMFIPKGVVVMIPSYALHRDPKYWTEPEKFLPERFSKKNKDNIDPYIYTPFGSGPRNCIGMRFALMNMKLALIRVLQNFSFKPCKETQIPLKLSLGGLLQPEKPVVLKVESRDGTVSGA
structure (smiles),measurement,setting,value
CCC(=O)c1c(O)cc(O)cc1O,Potency,[1],inactive
same,Potency,[2],inactive
same,Potency,[3],24.5 µM (active)
same,Potency,[4],15.5 µM (active)
C[C@@H]1C[C@H]2[C@@H]3CCC4=CC(=O)C=C[C@]4(C)[C@@]3(F)[C@@H](O)C[C@]2(C)[C@H]1C(=O)CO,Potency,[1],inactive
same,Potency,[2],inactive
same,Potency,[3],inactive
same,Potency,[4],11 µM (active)
CC1(C)O[C@@H]2C[C@H]3[C@@H]4C[C@H](F)C5=CC(=O)CC[C@]5(C)[C@H]4[C@@H](O)C[C@]3(C)[C@]2(C(=O)CO)O1,Potency,[1],inactive
same,Potency,[2],inactive
same,Potency,[3],inactive
same,Potency,[4],inactive
COC(=O)CCc1ccc(OCC(O)CNC(C)C)cc1 (centres undefined),Potency,[1],inactive
same,Potency,[2],inactive
same,Potency,[3],inactive
same,Potency,[4],inactive
Cc1c(F)c(N2CCNC(C)C2)cc2c1c(=O)c(C(=O)O)cn2C1CC1 (centres undefined),Potency,[1],inactive
same,Potency,[2],inactive
same,Potency,[3],inactive
same,Potency,[4],inactive
CCCCCCC[N+](CC)(CC)CCCCc1ccc(Cl)cc1,Potency,[1],inactive
same,Potency,[2],inactive
same,Potency,[3],0.0977 µM (active)
same,Potency,[4],inactive
Oc1cc(O)c2c(c1)O[C@H](c1ccc(O)c(O)c1)[C@H](O)C2,Potency,[1],inactive
same,Potency,[2],inactive
same,Potency,[3],inactive
same,Potency,[4],inactive
CC(=O)N/N=C/c1ccc([N+](=O)[O-])o1,Potency,[1],inactive
same,Potency,[2],inactive
same,Potency,[3],15.5 µM (active)
same,Potency,[4],inactive
CC(O)(P(=O)(O)O)P(=O)(O)O,Potency,[1],inactive
same,Potency,[2],inactive
same,Potency,[3],inactive
same,Potency,[4],inactive
CC1(C)OC[C@@H](COC(=O)CCc2ccc(OC[C@@H](O)CNCCNC(=O)N3CCOCC3)cc2)O1,Potency,[1],inactive
same,Potency,[2],inactive
same,Potency,[3],inactive
same,Potency,[4],inactive
CCn1cc(C(=O)O)c(=O)c2cnc(N3CCCC3)nc21,"activity change, negative = inhibition",[1],-14.1% [at 7.35 µM]
same,"% pathology change, negative = correction",[2],0.401% [at 9.22 µM]
same,"activity change, negative = inhibition",[3],-1.21% [at 11.5 µM]
same,"activity change, negative = inhibition",[4],-2.8% [at 11.5 µM]
COc1c2occc2c(OC)c2c(=O)cc(C)oc12,Potency,[1],inactive
same,Potency,[2],inactive
same,Potency,[3],15.5 µM (active)
same,Potency,[4],11 µM (active)
Oc1ccc(Cl)c2cccnc12,Potency,[1],inactive
same,Potency,[2],inactive
same,Potency,[3],inactive
same,Potency,[4],inactive
COCc1c(C(C)C)nc(C(C)C)c(/C=C/[C@@H](O)C[C@@H](O)CC(=O)O)c1-c1ccc(F)cc1,Potency,[1],inactive
same,Potency,[3],inactive
Cc1c(C)n(Cc2ccccc2)c2ccc(C(=O)OCCN(C)C)cc12,Potency,[1],inactive
same,Potency,[2],11.2 µM (active)
same,Potency,[3],13.8 µM (active)
same,Potency,[4],12.3 µM (active)
same,Potency,[5],5.78 µM (active)
CC(=O)OCC(=O)NCCCOc1cccc(CN2CCCCC2)c1,Potency,[1],inactive
same,Potency,[2],inactive
same,Potency,[4],inactive
Cc1c(C)n(CCN(C)C)c2ccc(C(=O)OCCN(C)C)cc12,Potency,[1],inactive
same,Potency,[3],inactive
same,Potency,[4],inactive
CCCCCC=CCC=CCCCCCCCC(=O)OCC,Potency,[1],inactive
same,Potency,[2],inactive
same,Potency,[4],9.77 µM (active)
C[C@@H]1C[C@H]2[C@@H]3C[C@H](F)C4=CC(=O)C(Cl)=C[C@]4(C)[C@@]3(F)[C@@H](O)C[C@]2(C)[C@@]1(O)C(=O)CO,Potency,[1],inactive
same,Potency,[2],inactive
same,Potency,[4],inactive
O=C(CCN1CCC(c2ccccc2)C1)c1ccc2c(c1)OCCO2 (centres undefined),Potency,[1],inactive
same,Potency,[3],0.977 µM (active)
same,outcome,[6],inactive
same,Potency,[4],inactive
COC(=O)[C@@H]1CC2=CC(=O)CC[C@]2(C)[C@@]23O[C@@H]2C[C@@]2(C)[C@@H](CC[C@@]24CCC(=O)O4)[C@H]13,Potency,[1],inactive
same,Potency,[2],inactive
same,Potency,[4],inactive
CC(=O)Nc1c(I)cc(I)c(C(=O)O)c1I,Potency,[1],inactive
same,Potency,[2],inactive
same,Potency,[3],19.5 µM (active)
same,Potency,[4],inactive
Cc1c(C(N)=O)cc([N+](=O)[O-])cc1[N+](=O)[O-],Potency,[1],inactive
same,Potency,[2],inactive
same,Potency,[3],inactive
same,Potency,[4],inactive
CCN1CCC[C@H]1CNC(=O)c1c(OC)ccc(Br)c1OC,Potency,[1],inactive
same,Potency,[2],inactive
same,Potency,[4],inactive
CCCCC(CC)CN=C(N)NC(N)=NCCCCCCN=C(N)NC(N)=NCC(CC)CCCC (centres undefined),Potency,[1],inactive
same,Potency,[2],11.2 µM (active)
same,Potency,[3],0.617 µM (active)
same,Potency,[4],12.3 µM (active)
same,Potency,[5],18.3 µM (active)
